Most compounds without a hit are left out; they make up all but 15% or so of the library.
Pf growth 96h = Primary qHTS for delayed death inhibitors of the malarial parasite plastid, 96 hour incubation; P. falciparum luciferase reporter growth, 96 h; Potency, µM (titrated, usually from 28.7 µM), inactives show at the highest dose activity change, negative = inhibition, most hits filed as inhibitors; 6.9% of 320,000 active; AID 504834, 2011; further: potency means the concentration at half of the fitted maximal effect; on the % scale 0 is the no-effect control and ±100 the full control effect
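Readout is luminescence from an integrated firefly luciferase in P. falciparum. Red cells, 2% hematocrit and 0.05% parasitemia final, were cultured with compound through two parasite generations (96 hours) at 37 C, 5% CO2.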
HCMV inh = qHTS Assay for inhibitors of the human cytomegalovirus (HCMV); 4.5% of 410,000 active; AID 1259415, 2018; activity change, negative = inhibition, % at 57.5 µM; HFF cells, HCMV-luciferase reporter, 72 h; hits give low values; in the data active means activity change below about -60%; inconclusive means no clear call, values can overlap the other calls; inactive means above about -39%; further: on the % scale 0 is the no-effect control and ±100 the full control effect
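Two compound doses tested in HFFs infected with HCMV-luciferase, MOI 1 PFU/cell, 72 h at 37C. Lysate luminescence read with OneGlo; data normalized against buffer-only and 10uM Salinomycin inhibitor controls.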
Pf growth 48h = Primary qHTS for delayed death inhibitors of the malarial parasite plastid, 48 hour incubation | Potency, µM (top dose mostly 28.7 µM), for the others: top-dose activity change, negative = inhibition, usual class: inhibitors | 5.9% of 310,000 active | P. falciparum luciferase growth in erythrocytes, 48 h; further: potency means the concentration at half of the fitted maximal effect; on the % scale 0 is the no-effect control and ±100 the full control effect
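Cell-based growth assay: transgenic P. falciparum expressing firefly luciferase, cultured in red cells within RPMI 1640 containing 0.5% w/v Albumax, 24 mM bicarbonate and gentamycin. A drop in luciferase activity indicates inhibition.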
Sm TGR inh = qHTS Assay for the Inhibitors of Schistosoma Mansoni Peroxiredoxins | Schistosoma mansoni thioredoxin glutathione reductase (TGR), Q962Y6 | purified TGR, DTNB reduction, TNB absorbance 405 nm | Potency, µM (doses to about 114 µM), without a hit: at the top dose activity change, negative = inhibition, actives largely listed as inhibitors | 3% of 360,000 active | AID 485364, 2010; further: potency means the concentration at half of the fitted maximal effect; on the % scale 0 is the no-effect control and ±100 the full control effect; nearly all actives have a fitted effect of over 60% in size
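TGR 20 nM + NADPH 100 uM (dispensed conc.), cpd preinc 15 min RT; start with NADPH (500 uM addition) then DTNB (15 mM addition). Kinetic TNB absorbance, 405 nm filter. Four-parameter Hill fit across titration.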
SARS PLpro yeast = qHTS of Yeast-based Assay for SARS-CoV PLP; 0.19% of 330,000 active; S. cerevisiae expressing SARS-CoV PLpro, growth rescue; Potency, µM (top dose mostly 32.9 µM), inactives show at the top dose activity, positive = growth rescue, hits mostly activators; calls by dose curve; further: potency means the concentration at half of the fitted maximal effect; 0% is about no effect; nearly all actives have a fitted effect of over 55% in size
HCV inh = qHTS Assay for Inhibitors of Hepatitis C Virus (HCV) | AID 651820, 2012 | 3.4% of 340,000 active | Potency, µM (top dose mostly 41.8 µM), for inactives: at the top dose activity change, negative = inhibition, hits mostly inhibitors | Huh7.5.1 HCVcc-Cre infection, luciferase reporter, 44 h; further: potency means the concentration at half of the fitted maximal effect; on the % scale 0 is the no-effect control and ±100 the full control effect
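Seed cells (1,000/well) for 4 h; treat with compound and infect with HCVcc-Cre, moi about 0.5. Incubate 44 h, then detect luciferase activity.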
* marks the source's active call; other numbers are inactive results; ? = inconclusive; / = no result shown; [ ] = dose if it differs, or a comment. Unless noted, the call rests on the fitted dose curve; in most records, active means well fitted curve in the direction sought with a large enough effect; inconclusive means small, poorly fitted or top-dose-only effect, or another doubt; inactive means no such curve, though single readings can be large; an effect the other way counts as inactive or inconclusive.

SMILES	Pf growth 96h	HCMV inh	Pf growth 48h	Sm TGR inh	SARS PLpro yeast	HCV inh
CCOC(=O)CSC1=C(C#N)C(c2ccco2)C(C(=O)Nc2cccc(C(F)(F)F)c2)=C(C)N1 (stereo not given)	5%	15	10µM*	?	3%	?
Cc1ccc(OCCn2c(SCCO)nc3c(N)ncnc32)cc1	47%	-28	6%	5%	-1%	?
Cc1cc(C)c(C(=O)COC(=O)c2cc([N+](=O)[O-])ccc2N2CCOCC2)cc1C	?	2	10µM*	-17%	-7%	-22%
COc1ccc(S(=O)(=O)N2CCC[C@H]2C(=O)N2CCC[C@H]2C(=O)N[C@@H](C)c2ccccc2)cc1C	/	-101*	/	/	/	/
COC(=O)C1(Cc2cc(-c3cccnc3)no2)CCN(C(=O)OC(C)(C)C)CC1	10µM*	-22	?	2%	-12%	-8%
CC(=O)c1c(C)[nH]c(C(=O)COc2ccc3ccc(=O)oc3c2)c1C	?	-10	10µM*	-6%	3%	8.9µM*
CCNC(=O)CSc1nnc(-c2cccc(S(=O)(=O)N(CC)CC)c2)n1CCc1ccccc1	?	-21	?	0%	4%	-7%
CCOC(=O)c1cc(S(=O)(=O)Nc2cc(C)c(Cl)cc2OC)[nH]n1	/	11	/	-3%	/	/
CCOc1ccc(/C=C2/Sc3ccc(C(=O)N4CCOCC4)cc3N(C)C2=O)cc1OC	9%	11	9.3µM*	-35%	2%	?
CC(=O)N1CC(=O)N2[C@@H](CO)[C@H](c3ccc(Br)cc3)[C@@H]2C1	/	-35	/	/	/	/
COc1ccc([N+](=O)[O-])cc1NC(=O)Nc1cccc(Cl)c1	87%	-62*	9.3µM*	1%	11%	?
O=C(O)CN1CCc2ccccc2C1	32%	-11	41%	-10%	2%	18%
COc1cccc(NC(=O)c2ccc3nc(C)c(N(C)Cc4ccc(NC(C)=O)cc4)n3c2)c1	/	2	/	/	/	/
COc1ccc(NC(=O)Cc2ccc(C)c(C)c2)cc1S(=O)(=O)N1CCCCC1	/	-29	/	/	8%	?
CCc1noc(C)c1C(=O)Nc1cc(S(=O)(=O)N2CCOCC2)ccc1OC(C)C	?	6	?	-5%	27%	?
CCOc1cc(NC(=O)c2ccccn2)c(OCC)cc1NC(=O)c1ccc(Cl)cc1	7%	-7	16%	-24%	-1%	-13%
CCc1ccc(NC(=O)C(=O)NCCc2sc(-c3ccc(OC)c(OC)c3)nc2C)cc1	/	16	/	5%	/	/
Oc1ccc(N=Nc2cccc(C(F)(F)F)c2)cc1C=Nc1ccc(N2CCOCC2)cc1	3.3µM*	-38	?	-8%	0%	0%
NC(=O)c1nsc(C(=O)N(c2cccc(F)c2)C(C(=O)NCc2ccccc2)c2ccc(O)cc2)c1N (stereo not given)	?	-18	-23%	?	5%	-28%
CCOc1ccc(-c2noc(CCC(=O)O)n2)cc1	12µM*	?	/	5%	8%	-14%
O=C(/C=C/c1ccco1)Nc1ccccn1	6%	100	255%	1%	-38%	?
CCN(CC)CC(O)CN(c1ccccc1)S(=O)(=O)c1ccc2ccccc2c1 (stereo not given)	?	-67*	/	-3%	2%	7%
COc1ccc(Cl)cc1C(=O)NCC(c1ccco1)N1CCCC1 (stereo not given)	4.1µM*	38	?	-23%	0%	?
O=C(NN=C1c2ccccc2-c2ccccc21)c1ccccc1	8.3µM*	-27	-1%	?	6%	?
COc1ccc(N2CCN(C3CCCN(C(=O)c4ccoc4)C3)CC2)cc1 (stereo not given)	?	-24	?	-6%	0%	6%
O=C1/C(=C/c2ccccc2F)SC(=S)N1CC(=O)N1CCCCC1c1cccnc1 (stereo not given)	15µM*	-76*	-7%	1%	-6%	?
CCN(CC)Cc1c(NC(=O)c2ccccc2)sc(C)c1C	42%	59	30%	8.9µM*	1%	-7%
CC1CCN(C(=O)COC(=O)c2cc3ccccc3oc2=O)CC1	/	5	/	/	2%	?

Source: PubChem BioAssay
